From the supplement of paper PMC6607015
Structures can show the parent of a compound that is named as a salt.

test system: HeLa MZ; assay: whole-cell filipin (free cholesterol) integrated intensity, Z-score; higher = more cholesterol staining; details: compound concentration in added solution (µM; 5 µl added to 20 µl cells): 10; 18 h
In short: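 Duplicate 384-well imaging plates were prepared with 5 µl of 10 µM compound solution per well, and 3,500 HeLa MZ or A431 cells in 20 µl were added on top. Following 18 h of incubation and fixation in 4% PFA, cells received 6C4 anti-LBPA antibody, filipin, propidium iodide and CellTracker green. Four images per well at 20× were segmented in MetaXpress to yield per-cell integrated LBPA or filipin intensity, whole-cell or within LBPA endosomes. These intensities are reported as Z-scores normalised in AcuityXpress.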

| Compound | whole-cell filipin (z-score) |
| --- | --- |
| C=C1C[C@@H]2[C@H](CC[C@]3(C)C(=O)CC[C@@H]23)[C@@]2(C)C=CC(=O)C=C12 [Exemestane] | -0.2 |
| CC[N+]1(C)CCCC(OC(=O)C(O)(c2ccccc2)c2ccccc2)C1 (stereo not given) [Pipenzolate bromide] | 0.198 |
| C=CCC1(CC(C)C)C(=O)NC(=O)NC1=O [Butalbital] | -0.648 |
| CCCC(C)C1(CC)C(=O)NC(=O)NC1=O (stereo not given) [Pentobarbital] | -0.632 |
| CC(=O)OCC1=C(C(=O)O)N2C(=O)[C@@H](N)[C@H]2SC1 [Cephalosporanic acid, 7-amino] | -0.877 |
| Cc1cccc(C)c1NC1=NCCCS1 [Xylazine] | -0.725 |
| CC(C)(N)Cc1ccccc1 [Phentermine hydrochloride] | 0.563 |
| CN(C)C(=O)Oc1cc(OC(=O)N(C)C)cc(C(O)CNC(C)(C)C)c1 (stereo not given) [Bambuterol hydrochloride] | -0.434 |
| CN1C[C@H](C(=O)N[C@]2(C)O[C@@]3(O)[C@@H]4CCCN4C(=O)[C@H](Cc4ccccc4)N3C2=O)C[C@@H]2c3cccc4[nH]cc(c34)C[C@H]21 [Dihydroergotamine tartrate] | 0.225 |
| CCCC(C)(COC(N)=O)COC(=O)NC(C)C (stereo not given) [Carisoprodol] | -0.798 |
| O=C(CCCN1CCC2(CC1)C(=O)NCN2c1ccccc1)c1ccc(F)cc1 [Spiperone] | 1.7 |
| CCC1(c2cccc(O)c2)CCCCN(C)C1 (stereo not given) [Meptazinol hydrochloride] | -0.306 |
| CN1[C@@H]2CC[C@H]1C[C@@H](OC1c3ccccc3CCc3ccccc31)C2 [Deptropine citrate] | -0.333 |
| CC(C)CC(N(C)C)C1(c2ccc(Cl)cc2)CCC1 (stereo not given) [Sibutramine HCl] | -0.373 |
| C[C@]12COC(=O)C[C@@H]1CC[C@@H]1[C@@H]2CC[C@@]2(C)[C@H]1CC[C@]2(C)O [Oxandrolone] | -0.159 |
| COc1ccc2c(c1)[C@]13CCCC[C@@H]1[C@H](C2)N(C)CC3 [Dextromethorphan hydrobromide monohydrate] | 0.286 |
| CCC(=O)O[C@H]1CC[C@H]2[C@@H]3CCC4=CC(=O)CC[C@]4(C)[C@H]3CC[C@]12C [Testosterone propionate] | -0.813 |
| C[C@]12CC[C@@H](O)C[C@@H]1CC[C@@H]1[C@@H]2CC[C@]2(C)C(=O)CC[C@@H]12 [Androsterone] | -0.395 |

| Compound | whole-cell filipin (z-score) |
| --- | --- |
| COc1cc2c(cc1OC)C(C)NCC2 (stereo not given) | -0.327 |
| C[C@]12C[C@H]3S[C@H]3C[C@@H]1CC[C@@H]1[C@@H]2CC[C@]2(C)[C@@H](O)CC[C@@H]12 [Epitiostanol] | 0.761 |
| C1CCc2nnnn2CC1 [Pentylenetetrazole] | -0.876 |
| NCCCNCCSP(=O)(O)O [Amifostine] | -0.742 |
| CCC1(c2ccc(N)cc2)CCC(=O)NC1=O (stereo not given) [Glutethimide, para-amino] | -1 |
| CCNCC(O)c1cccc(O)c1 (stereo not given) [Etilefrine hydrochloride] | -0.0907 |
| CCN(CC)C(C)C(=O)c1ccccc1 (stereo not given) [Amfepramone hydrochloride] | -0.758 |
| CN1CCN(C(=O)OC2c3nccnc3C(=O)N2c2ccc(Cl)cn2)CC1 (stereo not given) [Zopiclone] | -0.164 |
| CC(O)(CS(=O)(=O)c1ccc(F)cc1)C(=O)Nc1ccc(C#N)c(C(F)(F)F)c1 (stereo not given) [Bicalutamide] | 0.26 |
| CC(=O)O[C@H]1CC[C@@]2(C)C(=CC[C@@H]3[C@@H]2CC[C@]2(C)C(=O)CC[C@@H]32)C1 [Dehydroisoandosterone 3-acetate] | 0.0333 |
| C[C@H](N)[C@H](O)c1ccc(O)c(O)c1 [Levonordefrin] | 0.753 |
| C=C1[C@@H]2CC[C@H]3[C@]4(C)C[C@H](O[C@@H]5O[C@H](CO)[C@@H](OS(=O)(=O)O)[C@H](OS(=O)(=O)O)[C@H]5OC(=O)CC(C)C)C[C@@H](C(=O)O)[C@H]4CC[C@]3(C2)[C@@H]1O [Atractyloside potassium salt] | -0.252 |
| O=c1c2ccccc2[se]n1-c1ccccc1 [Ebselen] | -0.0059 |
| CCC1=C[C@H]2CN3CCc4c([nH]c5ccccc45)[C@](C(=O)OC)(C2)[C@H]13 [Catharanthine] | 0.581 |
| CC(=O)OCC(=O)[C@H]1CC[C@H]2[C@@H]3CC[C@H]4C[C@H](O)CC[C@]4(C)[C@H]3C(=O)C[C@]12C [Alfadolone acetate] | 0.815 |
| CN[C@@H]1[C@@H](O)[C@@H](O[C@@H]2[C@@H](O)[C@H](O[C@H]3O[C@H](CN)CC[C@H]3N)[C@@H](N)C[C@H]2N)OC[C@]1(C)O.CN[C@@H]1[C@@H](O)[C@@H](O[C@@H]2[C@@H](O)[C@H](O[C@H]3O[C@H]([C@@H](C)N)CC[C@H]3N)[C@@H](N)C[C@H]2N)OC[C@]1(C)O.CN[C@@H]1[C@@H](O)[C@@H](O[C@@H]2[C@@H](O)[C@H](O[C@H]3O[C@H]([C@@H](C)NC)CC[C@H]3N)[C@@H](N)C[C@H]2N)OC[C@]1(C)O [Gentamicine sulfate] | -0.98 |
| O=[N+]([O-])O[C@H]1CO[C@H]2[C@@H]1OC[C@H]2O[N+](=O)[O-] [Isosorbide dinitrate] | -0.655 |
